Only some compounds are listed: those with a hit (about 3.3% of all), similar ones and a draw of the others.
PfM18AAP inh-1: PfM18AAP inhibitors, malaria aminopeptidase, primary screen, biochemical, QFRET, recombinant enzyme | M18 aspartyl aminopeptidase (Plasmodium falciparum 3D7) | H-Glu-NHMec fluorogenic cleavage | inhibition, % at 7.35 µM | 290,000 compounds, 1.2% hits | AID 1822, 2009;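 active = inhibition above the campaign mean inhibition over all tested compounds plus 3 SD, cut at about 28% in these data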;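 note: 0% = plate median of test compound wells and 100% = 2 mM ZnCl2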
PfG6PD inh: PfG6PD enzyme inhibitors, primary screen, biochemical, fluorescence intensity, uHTS; glucose-6-phosphate dehydrogenase-6-phosphogluconolactonase (Plasmodium falciparum 3D7); 350,000 compounds, 0.78% hits; PfGluPho enzyme, NADPH resazurin-diaphorase fluorescence; inhibition, % at 20 µM; AID 504690, 2011;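 active = inhibition reaching at least a set limit at 20 µM in the primary screen, cut at about 59% in these data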;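 note: 0% = DMSO wells with substrate and 100% = DMSO wells lacking glucose-6-phosphate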
MBD2 DNA inh: inhibitors of MBD2 binding to methylated DNA, primary screen, biochemical, TR-FRET, DNA-binding domain, human. Methyl-CpG-binding domain protein 2 (Homo sapiens), Q9UBB5. MBD2 binding to methylated oligonucleotide. inhibition, % at 4.4 µM. 370,000 compounds, 0.31% hits. AID 686964, 2013; in the data active = inhibition above about 13%
PRMT1 inh: PRMT1 methyltransferase inhibitors, primary screen, biochemical, fluorescence polarization; recombinant PRMT1, activity-based probe fluorescence polarization; inhibition, % at 2.79 µM; Protein arginine N-methyltransferase 1 (Homo sapiens), Q99873; 370,000 compounds, 1.3% hits;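 active = inhibition above about 21% made by adding two undisclosed values, limit read from the data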
UHRF1 MBD2 ctr: UHRF1 methylated DNA binding inhibitors, primary screen, counter-screen for MBD2 inhibitor project, biochemical, TR-FRET, human UHRF1, single concentration. 370,000 compounds, 0.75% hits. UHRF1 binding to methylated oligo. inhibition, % at 4.4 µM. E3 ubiquitin-protein ligase UHRF1 (Homo sapiens), Q96T88; in the data active = inhibition above about 21%;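 note: UHRF1 SRA domain binding a hemimethylated CpG hairpin DNA probe; 0% = median of test compound wells and 100% = reference inhibitor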
PfM18AAP inh-2: PfM18AAP inhibitors, malaria aminopeptidase, confirmation, biochemical, QFRET, recombinant enzyme, triplicate; H-Glu-NHMec fluorogenic cleavage; 2,400 compounds, 28% hits; shares compounds with PfM18AAP inh-1; inhibition, % at 7.35 µM; AID 2170, 2009;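 active = mean inhibition over replicate wells above the hit cutoff set for the earlier primary screen, cut at about 29% in these data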;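 note: 0% = median of test compound wells and 100% = 2 mM ZnCl2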
CTSL1 counter: cathepsin L1 inhibitors, retest, confirmation, counter-screen for PFM18AAP inhibitor project, biochemical, QFRET, triplicate; purified cathepsin L1, Z-Leu-Arg-MCA fluorescence; 2,400 tested, under 10 active; inhibition, % at 5.96 µM; shares compounds with PfM18AAP inh-1; AID 2178, 2009;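 active = average inhibition across replicates above the hit cutoff set in the earlier primary screen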;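 note: 0% = median of test compound wells and 100% = Z-Phe-Ala-diazomethylketone 1 µM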
Target sequence (P07711 whole entry, looked up): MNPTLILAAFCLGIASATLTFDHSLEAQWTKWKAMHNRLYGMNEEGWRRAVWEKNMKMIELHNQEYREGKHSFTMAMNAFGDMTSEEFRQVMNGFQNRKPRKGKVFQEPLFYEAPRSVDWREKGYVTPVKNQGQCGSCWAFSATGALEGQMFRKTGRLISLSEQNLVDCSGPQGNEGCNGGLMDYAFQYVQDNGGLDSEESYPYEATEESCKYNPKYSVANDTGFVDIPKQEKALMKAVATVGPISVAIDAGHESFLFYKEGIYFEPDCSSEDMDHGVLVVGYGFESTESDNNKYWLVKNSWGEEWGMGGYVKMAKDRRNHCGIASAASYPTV
Active calls of the source: *.

`CC(=O)c1ccc(NC(=O)c2sc3nc(N4CCOCC4)c4c(c3c2N)CCCC4)cc1` gave PfM18AAP inh-1 43*, PfG6PD inh 41, MBD2 DNA inh -1, PRMT1 inh 20, UHRF1 MBD2 ctr -5, PfM18AAP inh-2 4 and CTSL1 counter 4.
Screening CC(C)NC(=O)Nc1n[nH]c(Nc2ccc(Cl)cc2)n1 returned PfM18AAP inh-1 40*, PfG6PD inh 2, MBD2 DNA inh 3, PRMT1 inh -3, UHRF1 MBD2 ctr -3, PfM18AAP inh-2 9 and CTSL1 counter -3.
Screening N#CC1=C(N)C(C#N)(C#N)C2(CCC3(CC2)OCCO3)C2CC3(CC=C12)OCCO3 (stereo not drawn) returned PfM18AAP inh-1 55*, PfG6PD inh 3, MBD2 DNA inh -3, PRMT1 inh 4, UHRF1 MBD2 ctr -3, PfM18AAP inh-2 -3 and CTSL1 counter -1.
Screening C/C=C/c1ccc(OCCOCCNCc2ccccc2)c(OC)c1 returned PfM18AAP inh-1 7, PfG6PD inh -2, MBD2 DNA inh 3, PRMT1 inh 4 and UHRF1 MBD2 ctr 3.
Cc1oc2c(c(C)nn2-c2ccccc2)c(=O)c1Cl was read as MBD2 DNA inh 1, PRMT1 inh -2 and UHRF1 MBD2 ctr -4.
O=C(O)CCCC(=O)Nc1ccccc1SCCS(=O)(=O)c1ccc(Cl)cc1 was read as PfM18AAP inh-1 35*, PfG6PD inh 6, MBD2 DNA inh -1, PRMT1 inh 11, UHRF1 MBD2 ctr 0, PfM18AAP inh-2 -21 and CTSL1 counter 1.
`CCO/N=C(\C)c1c(O)c(CC)c(-c2ccccc2)n(-c2ccccc2)c1=O` gave PfM18AAP inh-1 -1, PfG6PD inh 13, MBD2 DNA inh -1, PRMT1 inh -1 and UHRF1 MBD2 ctr -5.
Screening CCc1cccc(CC)c1NC(=S)NCCc1ccc(O)c(O)c1 returned PfM18AAP inh-1 65*, PfG6PD inh 24, MBD2 DNA inh 6, PRMT1 inh 6, UHRF1 MBD2 ctr 2, PfM18AAP inh-2 40* and CTSL1 counter -9.
For CC(C)c1ccc(C2c3[nH]c4ccccc4c3C[C@H]3C(=O)N(c4ccccc4C(=O)N4CCC[C@H]4C(=O)O)C(=O)N23)cc1 (stereo partly drawn) the results were PfM18AAP inh-1 5, PfG6PD inh -9, MBD2 DNA inh -1, PRMT1 inh -2 and UHRF1 MBD2 ctr 2.
`Nc1ccc(C(=O)Oc2ccc([N+](=O)[O-])cc2)c(O)c1` gave PfM18AAP inh-1 19, PfM18AAP inh-2 -52 and CTSL1 counter -3.
Screening COC(=O)[C@@]1(Cc2ccc(OC)cc2)[C@H]2c3cc(C(=O)N4CCCC4)n(Cc4ccc(S(C)(=O)=O)cc4)c3C[C@H]2CN1C(=O)c1ccccc1 returned MBD2 DNA inh -2, PRMT1 inh 2 and UHRF1 MBD2 ctr 2.
`O=C(CSc1ncccn1)Nn1cnnc1` gave PfM18AAP inh-1 46*, PfG6PD inh -5, MBD2 DNA inh -4, PRMT1 inh -1, UHRF1 MBD2 ctr 0, PfM18AAP inh-2 44* and CTSL1 counter -4.
`O=C(CSc1ncn[nH]1)OCN1C(=O)c2ccccc2C1=O` gave PfM18AAP inh-1 85*, PfG6PD inh -7, MBD2 DNA inh -1, PRMT1 inh -3, UHRF1 MBD2 ctr 0, PfM18AAP inh-2 88* and CTSL1 counter -13.
Screening O=C(/C=C/c1ccc(O)c(O)c1)NC(=O)c1ccccc1O returned PfM18AAP inh-1 77*, PfG6PD inh -10, MBD2 DNA inh -5, PRMT1 inh 13, UHRF1 MBD2 ctr 2, PfM18AAP inh-2 62* and CTSL1 counter -1.
`C(=C\c1ccccc1)/CSc1nnc(COc2ccccc2)n1Cc1ccco1` gave MBD2 DNA inh -7, PRMT1 inh 2 and UHRF1 MBD2 ctr -1.
For O=C(CSc1nnc(-c2ccco2)n1-c1ccc(Cl)cc1)Nc1ccccc1-c1ccccc1 the results were MBD2 DNA inh 3, PRMT1 inh 5 and UHRF1 MBD2 ctr -2.

Source: PubChem BioAssay (several laboratories)
